The values below come from PubChem BioAssay (Tox21).

Assay [1] is described as follows: qHTS assay to identify small molecule agonists of the estrogen receptor alpha (ER-alpha) signaling pathway in the presence of an antagonist - cell viability counter screen (AID 1259386).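 Further: series mostly up to about 92 µM; cells exposed to compounds for 22 h at 37 °C before the viability read; nearly all actives have a fitted effect of over 30% in size.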 Put shortly: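 In this counter screen, compound effects on VM7Luc4E2 viability were tested in the presence of the antagonist ICI-182,780 at 10.0nM final. Compounds were dosed at 15 concentrations, exposure lasted 22hr, and the CellTiter-Fluor signal was read.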

Assay [2] has as its target Progesterone receptor (Homo sapiens) (UniProt P06401). As to the kind of experiment: qHTS assay to identify small molecule agonists of the progesterone receptor (PR) signaling pathway (AID 1346784; calls by dose curve; further: nearly all actives have a fitted effect of over 30% in size). Put shortly:
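Beta-lactamase reporter read-out: after 16 hr compound treatment at 37C and a further 2 hr at room temperature with LiveBLAzer B/G FRET substrate, fluorescence was measured in PR-UAS-bla HEK 293T cells grown in 2% charcoal-stripped serum.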

Assay [3] in a line: qHTS assay to identify small molecule antagonists of the progesterone receptor (PR) signaling pathway - cell viability counter screen (AID 1346798). Further: nearly all actives have a fitted effect of over 50% in size. Further: potency means the concentration at half of the fitted maximal effect. Put shortly: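 HEK293T PR-UAS-bla, 2% charcoal-stripped FBS; 4 hr pre-plate; cpd + R5020, 16 h 37C; LiveBLAzer read first; then CellTiter-Glo 30 min RT, luminescence.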
A short description of assay [4]: qHTS assay to identify small molecule agonists of the progesterone receptor (PR) signaling pathway - cell viability counter screen (AID 1346799; calls by dose curve; further: nearly all actives have a fitted effect of over 45% in size; further: potency means the concentration at half of the fitted maximal effect). The method in brief:
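Luminescence from CellTiter-Glo, added after the beta-lactamase FRET read in the same wells, gave cytotoxicity in PR-UAS-bla HEK293T cells treated with compounds for 16 hr at 37C.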

Assay [5] in a line: qHTS assay to identify small molecule antagonists of the TGF-beta/Smad signaling pathway - cell viability counter screen (AID 1346824). Further: nearly all actives have a fitted effect of over 50% in size. The method in brief: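 Cytotoxicity counter-screen run in the same wells as the beta-lactamase Smad reporter read: CellTiter-Glo luminescence after 30 min at room temperature. HEK 293T SBE-bla cells had 5 hr compound exposure at 37 C with TGF-beta1 (0.25 ng/mL stock).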

A short description of assay [6]: qHTS assay to identify small molecule agonists of the TGF-beta/Smad signaling pathway - cell viability counter screen (AID 1346829). Further: top concentration of the series differs between compounds; nearly all actives have a fitted effect of over 45% in size. The method in brief:
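Here the cytotoxicity of library compounds is measured in SBE-bla HEK 293T cells treated for 5 hr, using CellTiter-Glo added to wells already read for the beta-lactamase reporter.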

The nature of assay [7]: qHTS assay to identify small molecule agonists of the TGF-beta/Smad signaling pathway (AID 1346859; active means well fitted activation curve with a large enough effect in the signal ratio in the repeat runs, not every such curve was filed as active; the % refers to the signal ratio; further: series mostly up to about 77 µM). The method in brief:
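SBE-bla HEK 293T, 4,000 cells/well, plated o/n; cpd in DMSO, 5 hr, 37 C/5% CO2; B/G FRET substrate 2 hr RT; ex 405, em 460/530 nm.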

The target in assay [8] is Thyrotropin-releasing hormone receptor (Homo sapiens) (UniProt P34981). Kind of assay: qHTS assay to identify small molecule antagonists of the thyrotropin-releasing hormone receptor (TRHR) signaling pathway (AID 1346877; active means well fitted inhibition curve with a large enough effect in the repeat runs, not every such curve was filed as active; further: series mostly up to about 51 µM). The method in brief: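 Kinetic fluorescence (3 min, 1 s resolution) following stimulation with TRH at 1 nM final; HEK293 cells bearing human TRHR; 5 min compound preincubation at RT; concentration-response over 15 points, triplicates.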

Assay [9] shares this target. Kind of assay: qHTS assay to identify small molecule agonists of the thyrotropin-releasing hormone receptor (TRHR) signaling pathway (AID 1346891; calls by dose curve; further: potency means the concentration at half of the fitted maximal effect; on activation: series mostly up to about 58 µM). Put shortly: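 Intracellular calcium rise, read as fluorescence every second for 3 min, served as the agonist signal in dye-loaded HEK293 cells expressing TRHR; each compound ran at 15 concentrations in triplicate.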
A short description of assay [10]: Human pregnane X receptor (PXR) small molecule agonists, qHTS cell viability counter screen (AID 1346977). Further: nearly all actives have a fitted effect of over 50% in size. The method in brief: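 PXR-Luc HepG2, 2,000 cells/well, 5% charcoal-stripped FBS; 5hr settle; cpd 24hr, 37C/5% CO2; CellTiter-Fluor at 23hr, read 1hr later (fluorescence).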
A short description of assay [11]: Caspase-3/7 induction in HepG2 cells by small molecules, qHTS assay (AID 1346978). Further: nearly all actives have a fitted effect of over 15% in size. The method in brief: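 Caspase-3/7 induction was measured by Caspase-Glo 3/7 luminescence (30 min, room temperature) after a 17 hr compound exposure of wild-type HepG2 cells seeded at 2,000 per well and pre-incubated 5 hr.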
Assay [12] in a line: Caspase-3/7 induction in CHO-K1 cells by small molecules, qHTS cell viability counter screen (AID 1346979). Further: nearly all actives have a fitted effect of over 35% in size. Put shortly: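 Cells (CHO-K1, wild type) are plated at 1,500 per well and incubated 5hr. Test compounds in DMSO are then pinned in, followed by 16hr at 37C and 5% CO2. Viability is read by CellTiter-Fluor fluorescence after 1hr.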
Assay [13] is described as follows: Caspase-3/7 induction in HepG2 cells by small molecules, qHTS cell viability counter screen (AID 1346981). Further: series mostly up to about 92 µM; nearly all actives have a fitted effect of over 30% in size. The method in brief:
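In this quantitative HTS counter screen, compounds delivered in DMSO were left on unmodified HepG2 cells for 16 hr at 37 C. Viability was then determined fluorometrically with CellTiter-Fluor, in parallel with caspase-3/7 induction in the same wells.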

The target in assay [14] is Nuclear receptor subfamily 1 group I member 2 (Homo sapiens) (UniProt O75469). As to the kind of experiment: Human pregnane X receptor (PXR) small molecule agonists, qHTS assay (AID 1346982). Further: nearly all actives have a fitted effect of over 35% in size. The method in brief: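 Reporter HepG2 cells expressing PXR-Luc are cultured in charcoal-stripped FBS (5%), treated with compounds for 24 hr at 37 C, and assayed by ONE-Glo luminescence after 30 min at room temperature.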

Assay [15] has as its target Cytochrome P450 2D6 (Homo sapiens) (UniProt P10635). As to the kind of experiment: Cytochrome P450 Family 2 Subfamily D Member 6 (CYP2D6) small molecule antagonists: luciferase reporter qHTS assay (AID 1671196). Further: nearly all actives have a fitted effect of over 50% in size. Further: potency means the concentration at half of the fitted maximal effect. The method in brief: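 Test chemicals meet CYP2D6 plus proluciferin substrate (10 min, RT); NADPH regenerating solution then drives turnover for 1 h. Detection reagent halts the reaction; luminescence measured after 20 min.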

A short description of assay [16]: Caspase-3/7 induction in CHO-K1 cells by small molecules, qHTS assay (AID 1346980). Further: nearly all actives have a fitted effect of over 15% in size. Put shortly:
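Luminescent Caspase-Glo 3/7 read (30min, room temperature) quantified apoptosis induction. Cells were wild-type CHO-K1, treated with compound for 17hr at 37 C and 5% CO2.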

The target of assay [17] is Nuclear receptor subfamily 1 group I member 2 (Rattus norvegicus) (UniProt Q9R1A7). Kind of assay: Rat pregnane X receptor (rPXR) activation by small molecules, qHTS assay (AID 1346983). Further: nearly all actives have a fitted effect of over 20% in size. The following applies: rPXR luciferase reporter cells, One-Glo luminescence, 24 h; max activation: hits give high values. Put shortly: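 Luminescent readout (One-Glo luciferase, 30 min room temperature) followed 24 hr compound treatment at 37 C of rPXR cells plated 2,000 per well and preincubated 5hr; qHTS format with compounds delivered in DMSO.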

Assay [18] addresses Nuclear receptor subfamily 1 group I member 2 (Homo sapiens) (UniProt O75469). As to the kind of experiment: CYP3A4 induction through human pregnane X receptor (PXR) by small molecules, qHTS assay (AID 1346984). Further: nearly all actives have a fitted effect of over 40% in size. Put shortly:
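Induction measured in HepG2-based DPX-2 cells co-expressing human PXR and a CYP3A4 promoter-driven luciferase. After a 24-hour compound exposure, cells received CYP3A4 luciferin substrate at 3uM final for 3 hours, and light output was then recorded.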

The target is the same in assay [19]. As to the kind of experiment: Human pregnane X receptor (PXR) activation by small molecules, qHTS assay (AID 1346985). Further: nearly all actives have a fitted effect of over 40% in size. Put shortly: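 DPX-2 cells (HepG2 co-transfected with a PXR response element and a CYP3A4-promoter luciferase construct) were seeded at 2,000 per well, rested 5 hr at 37C, then exposed to DMSO-dissolved compounds for 24 hr. Activation was read as luciferase luminescence.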

Molecules are shown by their SMILES. A number with no mark means an inactive call. Records with an inconclusive call do not appear. Active and inactive are the calls of the source. Unless noted, the call rests on the fitted dose curve; in most records, active means well fitted curve in the direction sought with a large enough effect in the repeat runs; inconclusive means weak or mixed curves; inactive means no such curve, though single readings can be large; an effect the other way counts as inactive or inconclusive.
On the % scale 0 is the no-effect control and ±100 the full control effect.

Sequence of Thyrotropin-releasing hormone receptor (Homo sapiens) (P34981 whole entry, looked up): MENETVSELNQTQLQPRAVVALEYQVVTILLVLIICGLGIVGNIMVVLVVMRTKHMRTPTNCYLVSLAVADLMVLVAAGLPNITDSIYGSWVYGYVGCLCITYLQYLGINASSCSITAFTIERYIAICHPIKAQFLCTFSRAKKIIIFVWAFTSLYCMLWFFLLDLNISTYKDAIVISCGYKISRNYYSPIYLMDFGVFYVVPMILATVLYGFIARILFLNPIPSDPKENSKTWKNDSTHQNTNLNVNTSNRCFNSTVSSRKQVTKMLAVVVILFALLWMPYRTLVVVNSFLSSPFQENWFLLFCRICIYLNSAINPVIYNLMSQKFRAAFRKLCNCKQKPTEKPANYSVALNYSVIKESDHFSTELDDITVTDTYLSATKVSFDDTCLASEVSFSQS
Sequence of Cytochrome P450 2D6 (Homo sapiens) (P10635 whole entry, looked up): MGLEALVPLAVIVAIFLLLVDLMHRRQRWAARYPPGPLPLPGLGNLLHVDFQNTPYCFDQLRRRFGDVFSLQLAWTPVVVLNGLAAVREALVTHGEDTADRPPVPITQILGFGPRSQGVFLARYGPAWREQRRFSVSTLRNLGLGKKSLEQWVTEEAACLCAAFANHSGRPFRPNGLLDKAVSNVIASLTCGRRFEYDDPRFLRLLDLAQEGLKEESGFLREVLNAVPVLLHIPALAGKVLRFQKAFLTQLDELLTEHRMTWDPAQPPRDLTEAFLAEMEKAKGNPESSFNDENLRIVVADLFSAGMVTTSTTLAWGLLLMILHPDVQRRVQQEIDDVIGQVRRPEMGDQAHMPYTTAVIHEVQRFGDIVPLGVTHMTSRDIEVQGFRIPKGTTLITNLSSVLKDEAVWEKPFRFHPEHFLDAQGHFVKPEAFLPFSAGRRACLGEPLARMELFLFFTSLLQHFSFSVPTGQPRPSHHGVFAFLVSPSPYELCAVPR
Sequence of Progesterone receptor (Homo sapiens) (P06401 whole entry, looked up): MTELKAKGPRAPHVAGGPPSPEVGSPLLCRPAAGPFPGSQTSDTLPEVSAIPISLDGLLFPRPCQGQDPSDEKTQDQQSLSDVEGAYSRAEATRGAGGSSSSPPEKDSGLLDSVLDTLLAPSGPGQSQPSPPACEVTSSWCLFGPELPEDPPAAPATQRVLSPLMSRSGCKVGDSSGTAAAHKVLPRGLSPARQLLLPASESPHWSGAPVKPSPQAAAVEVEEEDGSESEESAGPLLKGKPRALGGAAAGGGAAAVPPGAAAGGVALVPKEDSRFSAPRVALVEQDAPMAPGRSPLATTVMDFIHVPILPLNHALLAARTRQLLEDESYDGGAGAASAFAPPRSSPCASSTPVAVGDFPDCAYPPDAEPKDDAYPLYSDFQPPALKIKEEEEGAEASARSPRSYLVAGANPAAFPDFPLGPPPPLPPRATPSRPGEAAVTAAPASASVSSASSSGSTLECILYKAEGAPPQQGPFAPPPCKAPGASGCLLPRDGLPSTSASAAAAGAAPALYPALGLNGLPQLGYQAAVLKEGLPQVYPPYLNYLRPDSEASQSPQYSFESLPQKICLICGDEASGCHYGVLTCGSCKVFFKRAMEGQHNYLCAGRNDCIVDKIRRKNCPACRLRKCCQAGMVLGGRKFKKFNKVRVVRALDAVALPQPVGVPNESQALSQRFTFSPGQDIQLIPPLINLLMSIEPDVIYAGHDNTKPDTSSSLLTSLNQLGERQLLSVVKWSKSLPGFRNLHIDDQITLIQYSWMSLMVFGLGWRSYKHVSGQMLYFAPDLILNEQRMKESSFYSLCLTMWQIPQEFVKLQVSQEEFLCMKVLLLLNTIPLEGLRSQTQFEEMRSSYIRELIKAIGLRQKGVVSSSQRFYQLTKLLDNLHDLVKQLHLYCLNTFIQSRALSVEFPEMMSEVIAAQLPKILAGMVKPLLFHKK
Sequence of Nuclear receptor subfamily 1 group I member 2 (Homo sapiens) (O75469 whole entry, looked up): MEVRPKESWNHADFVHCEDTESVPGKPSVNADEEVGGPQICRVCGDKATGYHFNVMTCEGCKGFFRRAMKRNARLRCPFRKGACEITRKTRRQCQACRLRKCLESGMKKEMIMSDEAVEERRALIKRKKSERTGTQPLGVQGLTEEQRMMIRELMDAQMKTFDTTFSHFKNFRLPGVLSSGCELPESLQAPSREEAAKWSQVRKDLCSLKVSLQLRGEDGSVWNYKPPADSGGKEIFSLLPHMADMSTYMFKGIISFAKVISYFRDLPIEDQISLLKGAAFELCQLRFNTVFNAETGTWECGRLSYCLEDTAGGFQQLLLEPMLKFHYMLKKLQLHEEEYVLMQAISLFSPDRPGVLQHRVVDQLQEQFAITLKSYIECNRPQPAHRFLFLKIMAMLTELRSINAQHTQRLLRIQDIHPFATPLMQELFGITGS
Sequence of Nuclear receptor subfamily 1 group I member 2 (Rattus norvegicus) (Q9R1A7 whole entry, looked up): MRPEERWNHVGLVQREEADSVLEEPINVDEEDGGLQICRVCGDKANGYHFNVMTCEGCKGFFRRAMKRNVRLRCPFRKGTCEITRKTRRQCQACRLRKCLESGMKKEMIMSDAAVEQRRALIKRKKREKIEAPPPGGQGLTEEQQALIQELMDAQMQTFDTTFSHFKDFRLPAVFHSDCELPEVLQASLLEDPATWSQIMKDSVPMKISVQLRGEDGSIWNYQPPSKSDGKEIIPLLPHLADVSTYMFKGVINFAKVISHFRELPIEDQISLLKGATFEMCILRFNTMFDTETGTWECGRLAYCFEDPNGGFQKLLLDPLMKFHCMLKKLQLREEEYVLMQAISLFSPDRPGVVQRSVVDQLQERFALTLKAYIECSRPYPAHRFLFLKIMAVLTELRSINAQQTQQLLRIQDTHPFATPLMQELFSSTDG

Consider `CN(C)CCN(Cc1ccsc1)c1ccccn1`, for which the Potency entry in assay [1], in assay [2], in [3], in assay [4], in [5] and in assay [7] was “inactive” throughout. Also, the Potency entry in [9], in [10], in assay [11], in assay [12], in [13] and in [14] was “inactive” in each case. The molecule was classed as inactive in assay [6] and in [8]. In addition, the Potency in assay [15] is 3.89 µM (active).
Consider `CCCCC(CC)COC(=O)COc1ccc(Cl)cc1Cl` (stereo not given), for which the Potency result in assay [1], in [2], in assay [3], in [4], in assay [5] and in assay [7] was “inactive” each time. The Potency result in assay [9], in [10], in [11], in [12], in assay [13] and in [14] was “inactive” throughout. Besides, the result in assay [6] and in [8] was inactive.
In the case of `CCCCC`, the Potency result in [1], in assay [2], in assay [3], in [4], in [5] and in assay [7] was “inactive” throughout. The Potency result in [11], in [12], in assay [16], in [18], in [19] and in [15] was “inactive” in each case. Also, the molecule was classed as inactive in assay [6]. For the same molecule, the Potency in assay [9] is 27.1 µM (active). Moreover, the max activation in assay [17] is -1.52%.
Consider `O=[N+]([O-])c1ccc2[nH]ncc2c1`, for which the Potency entry in [1], in assay [2], in [3], in [4], in assay [5] and in [7] was “inactive” in each case. The Potency result in assay [9], in assay [10], in assay [11], in assay [12], in assay [13] and in [14] was “inactive” in each case. The Potency entry in assay [15] is “inactive”. In addition, the call in [6] and in [8] was inactive.
For the molecule `CC(=O)[O][Al]`, the Potency result in assay [1], in [2], in [3], in assay [4], in assay [5] and in [7] was “inactive” throughout. For the same molecule, the Potency result in [10], in assay [11], in assay [16] and in assay [13] was “inactive” throughout. Also, the outcome in assay [6] was inactive.
With `COCC(C)OC(C)=O` (stereo not given), the Potency entry in assay [1], in assay [2], in assay [3], in assay [4], in assay [5] and in assay [7] was “inactive” each time. Further, the Potency result in assay [10], in assay [12], in [16], in [13] and in [15] was “inactive” each time. The molecule was called inactive in assay [6].
Consider `Cc1cc(C(=O)O)ccc1[N+](=O)[O-]`, for which the Potency entry in assay [1], in assay [2], in assay [3], in assay [4], in [5] and in [7] was “inactive” each time. Besides, the Potency entry in assay [9], in assay [10], in [11], in assay [16], in [13] and in assay [14] was “inactive” in each case. Also, the result in [6] and in assay [8] was inactive. Further, the Potency in assay [15] is 56.5 µM (active).
For `CN(C)CCOC(c1ccccc1)c1ccc(Br)cc1` (stereo not given), the Potency result in assay [1], in assay [2], in assay [5], in assay [7], in assay [9] and in assay [11] was “inactive” throughout. For the same molecule, the Potency result in assay [12] and in assay [14] was “inactive” in each case. Also, the Potency in assay [3] is 13.3 µM (active); in assay [4], 16.8 µM (active); in assay [15] it was 1.55 µM (active). In addition, the result in assay [6] and in [8] was inactive.
